These results are taken from PubChem BioAssay (EPA / NIEHS).

Values joined by “and” are separate entries in the source; they are usually repeats but may differ in a detail not shown here. Equal values may be shown once. Inconclusive results are not listed. Some structures have more than one record in an assay (separate samples or runs), and their calls can disagree. Active and inactive are the calls of the source. How the source made its calls, unless noted: active means hit-call score of the fitted dose curve at least 0.9, where 1 is the maximum; inactive means score below 0.9.

The nature of assay [1]: BSK_BT_PBMCCytotoxicity: PBMC Cytotoxicity Assessment in the BioMAP Diversity Plus: BT Assay (AID 2284225).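 Further: PBMC viability measured by Alamar Blue dye reduction fluorescence.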 The conditions noted are these: primary human B cells with PBMC. In a few lines: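 Primary human co-culture of B cells and PBMC, pre-dosed 1 h then activated with SEB and TSST-1. Cytotoxicity is taken from Alamar Blue dye reduction, added for 6 h at the end of a 90 h incubation.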

Read-out in assay [2]: Secreted IgG (sIgG), gene 3500
Briefly: BSK_BT_sIgG: BioMAP Diversity Plus: BT Assay for Secreted IgG (sIgG) Biomarker Activity (AID 2284226). Particulars: primary human B cells with PBMC. The essentials:
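In this multiplexed co-culture system, ELISA quantifies sIgG 24 h post-treatment. Endpoint analysis uses positive fitting direction, DMSO negative control.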

A short description of assay [3]: BSK_BT_Bcell_Proliferation: Viability Assessment in the BioMAP Diversity Plus: BT Assay for B cell Proliferation (AID 2284227). The conditions noted are these: primary human B cells with PBMC. The essentials: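 Human B cells co-cultured with PBMC were dosed with test chemicals and relative cell number was quantified by SRB staining at 72 h. Cells were fixed in 10% TCA, stained with 0.1% SRB and read at 560 nm. Activity was fitted in the positive direction against DMSO.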

Read-out in assay [4]: Interleukin 6 (IL6), IL6 (gene 3569)
Briefly: BSK_BT_xIL6: BioMAP Diversity Plus: BT Assay for Interleukin 6 (IL6) Biomarker Activity (AID 2284228). The conditions noted are these: primary human B cells with PBMC. In a few lines:
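Readout: secreted IL-6 via Luminex xMAP multiplex, 24 h post-dosing. System: primary human B cells co-cultured with PBMC. Signal change scored relative to DMSO vehicle, positive fitting direction.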

Read-out in assay [5]: Interleukin 17A (IL17A), IL17A (gene 3605)
Briefly: BSK_BT_xIL17A: BioMAP Diversity Plus: BT Assay for Interleukin 17A (IL17A) Biomarker Activity (AID 2284229). The conditions noted are these: primary human B cells with PBMC. The essentials:
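Luminex xMAP readout of secreted IL-17A; human B cell + PBMC co-culture; 24 h post-dose; positive-direction fit vs DMSO negative control.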

Read-out in assay [6]: Tumor necrosis factor (Homo sapiens) (UniProt P01375)
Briefly: BSK_BT_xTNFa: BioMAP Diversity Plus: BT Assay for Tumor necrosis factor alpha (TNF-alpha) Biomarker Activity (AID 2284230). Particulars: primary human B cells with PBMC. In a few lines:
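B cells with PBMC in co-culture, dosed and sampled at 24 h; secreted TNF-alpha measured by Luminex xMAP bead assay. Activity fitted in the gain direction against DMSO as negative control and baseline.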

Read-out in assay [7]: Vascular cell adhesion molecule 1 (VCAM1), VCAM1 (gene 7412)
Briefly: BSK_MyoF_VCAM1: BioMAP Diversity Plus: MyoF Assay for Vascular cell adhesion molecule 1 (VCAM1) Biomarker Activity (AID 2284231). The conditions noted are these: primary human lung fibroblasts. The essentials:
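MyoF system, lung fibroblasts; 24 h post-dose; VCAM-1 by ELISA; gain-of-signal fit vs DMSO baseline.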

Read-out in assay [8]: Collagen I, COL1A1 (gene 1277)
Put plainly: BSK_MyoF_CollagenI: BioMAP Diversity Plus: MyoF Assay for Collagen I Biomarker Activity (AID 2284238). Particulars: primary human lung fibroblasts. The essentials: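 ELISA readout of Collagen I after 24 h chemical treatment of primary human lung fibroblast cultures; gain of signal scored relative to DMSO vehicle baseline.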

Assay [9] can be described thus: CCTE_Mundy_HCI_Cortical_Synap_Neur_Matur_SynapseCount: CCTE's Synaptogenesis and Neurite Maturation Assay in rat cortical cells for Synapse Count, Mundy Lab (AID 2284218). The essentials:
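Endpoint: synapses/neuron by HCI (synaptophysin puncta on MAP2-labelled neurites, Hoechst nuclei). Rat primary cortical cells, AraC DIV 5, dosed DIV 7, fixed DIV 12; DMSO negative control.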

Assay [10] in a line: CCTE_Mundy_HCI_Cortical_Synap_Neur_Matur_NeuriteCount: CCTE's Synaptogenesis and Neurite Maturation Assay in rat cortical cells for Neurite Count, Mundy Lab (AID 2284222).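 On outcome: exposure from day 7 to day 12 in vitro with readout at day 12.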 The essentials: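 Rat primary cortical cells; AraC added at DIV 5, chemicals dosed with media change at DIV 7 through DIV 12. MAP2/synaptophysin/Hoechst immunostaining, high-content imaging of neurite number; fitted relative to DMSO.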

A short description of assay [11]: CCTE_Mundy_HCI_Cortical_Synap_Neur_Matur_CellBodySpotCount: CCTE's Synaptogenesis and Neurite Maturation Assay in rat cortical cells for Cell Body Spot Count, Mundy Lab (AID 2284223). In a few lines: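 Read-out: cell body-associated synaptophysin puncta per neuron, imaged after MAP2, synaptophysin and Hoechst staining. Rat cortical cells, AraC DIV 5, chemical dosing DIV 7, fixation DIV 12. Activity fitted in positive direction relative to DMSO baseline.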

A short description of assay [12]: CCTE_Mundy_HCI_hNP1_Pro_ResponderAvgInten: CCTE's Proliferation Assay in human neuroprogenitor cells, Mundy Lab (AID 2284224; active means hit-call score of the fitted dose curve at least 0.9, where 1 is the maximum;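 further: human neural progenitor cells hNP1 derived from WA09 embryonic stem cells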). The essentials: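 Proliferation read as average intensity of BrdU-positive cells, imaged at 26.25 h post-dosing: chemical exposure started after 40–44 h culture, BrdU during final 4 h, paraformaldehyde fixation. Positive-direction fit relative to DMSO.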

Assay [13] in a line: UKN2_HCS_IMR90_cell_viability: Viability Assessment in the University of Konstanz (UKN) Leist Lab Neural Crest Cell Migration Assay in human induced IMR90 Pluripotent Stem Cells (UKN2) (AID 2284233).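 Further: cells exposed to compound for 24 h after a 24 h migration phase.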 In a few lines:
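Viability read as calcein-AM fluorescence by high-content imaging, Hoechst co-stain, 30 min. Human iPSC (IMR90) neural crest cells had migrated 24 h into stopper-defined gaps before 24 h chemical exposure. Fitted bidirectionally relative to DMSO.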

Assay [14] is described as follows: CCTE_Mundy_HCI_Cortical_NOG_NeuronCount: CCTE's Neurite Outgrowth Assay in rat cortical cells for Neuron Count, Mundy Lab (AID 2284236; active means hit-call score of the fitted dose curve at least 0.9, where 1 is the maximum;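 further: neurons counted by imaging betaIII-tubulin and Hoechst stained cortical cells; cells exposed to compound for about 48 hours before fixation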). The essentials:
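Read-out: neuron number by high-content imaging of betaIII-tubulin (Alexa Fluor-488) and Hoechst-labelled rat primary cortical cells.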

Assay [15] in a line: CCTE_Mundy_HCI_Cortical_NOG_BPCount: CCTE's Neurite Outgrowth Assay in rat cortical cells for Branch Point Count, Mundy Lab (AID 2284237).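 On AC50: branch points counted about two days after chemical exposure.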 In a few lines: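 Measured 50.33 h after dosing, this morphology endpoint uses rat primary cortical cultures labelled for betaIII-tubulin. Branch points are quantified by high-content imaging, with DMSO as negative control and baseline.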

Assay [16] in a line: CCTE_Mundy_HCI_hN2_NOG_NeuriteCount: CCTE's Neurite Outgrowth Assay in human hN2 cells for Neurite Count, Mundy Lab (AID 2284219; active means hit-call score of the fitted dose curve at least 0.9, where 1 is the maximum). In a few lines: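 In this morphology assay, hNP1-derived neurons received test chemical 2 h post-plating and were fixed two days later in warm paraformaldehyde/sucrose containing Hoechst 33342. Neurites, labelled by rabbit anti-βIII-tubulin (1:800) and Alexa Fluor-488 (1:500), were counted automatically.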

Assay [17] can be described thus: CCTE_Mundy_HCI_hN2_NOG_NeuriteLength: CCTE's Neurite Outgrowth Assay in human hN2 cells for Neurite Length, Mundy Lab (AID 2284220; active means hit-call score of the fitted dose curve at least 0.9, where 1 is the maximum). The essentials: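 Read-out is neurite length from high-content imaging of βIII-tubulin/Alexa Fluor-488-labelled neurons, referenced to DMSO controls.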
Assay [18] in a line: CCTE_Mundy_HCI_hN2_NOG_NeuronCount: CCTE's Neurite Outgrowth Assay in human hN2 cells for Neuron Count, Mundy Lab (AID 2284221; active means hit-call score of the fitted dose curve at least 0.9, where 1 is the maximum). The essentials: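 Read-out is the number of betaIII-tubulin-positive neurons imaged by automated high-content analysis, with DMSO as negative control.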
Assay [19] can be described thus: TAMU_PeakParms_SingleDonor1434_QT: Texas A&M University (TAMU) 1.5-hr Human Induced Pluripotent Stem Cell (iPSC)-derived Cardiomyocytes Calcium (Ca+2) Flux Assay for Cardiotoxicity: QT (decay-rise ratio) (AID 2284235; active means hit-call score of the fitted dose curve at least 0.9, where 1 is the maximum). In a few lines: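 Decay/rise ratio of calcium-flux fluorescence scored after 90 min exposure (37C) of donor 1434 iPSC cardiomyocytes to 0.2–100 uM (0.5% DMSO). Beat-cessation and severe-notch points removed; POD is EC05, a 5% rise over DMSO.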

Chain of Tumor necrosis factor (Homo sapiens) (P01375 whole entry, looked up): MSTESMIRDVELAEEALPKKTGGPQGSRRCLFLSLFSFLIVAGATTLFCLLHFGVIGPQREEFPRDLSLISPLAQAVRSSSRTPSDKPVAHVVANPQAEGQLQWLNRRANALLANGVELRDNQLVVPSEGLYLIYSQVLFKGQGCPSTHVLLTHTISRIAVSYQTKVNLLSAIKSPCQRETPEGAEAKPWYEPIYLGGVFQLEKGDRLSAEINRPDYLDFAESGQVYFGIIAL

As to `O=C(O)C(F)(F)C(F)(F)C(F)(F)C(F)(F)C(F)(F)C(F)(F)C(F)(F)C(F)(F)F`, the outcome in assay [1], in [2], in assay [3], in [4], in assay [5] and in assay [6] was inactive. For the same compound, the AC50 (as a rule, the midpoint of the concentration-response curve, whichever way the signal moves) in assay [3] is 30000 nM (active); in assay [6] it was 49800 nM (active); in [7] it was 30 µM (active) and 42.6 µM (active); in assay [8], 37.9 µM (active) and 34.1 µM (active).

`O=S(=O)(O)C(F)(F)C(F)(F)C(F)(F)C(F)(F)C(F)(F)C(F)(F)F`: the result in assay [9], in assay [10], in assay [11], in [12], in assay [1] and in assay [2] was inactive. Also, the outcome in assay [3], in assay [4], in assay [5], in [6], in assay [7] and in assay [13] was inactive. Besides, the compound was called inactive in assay [14], in assay [15] and in assay [8].

Regarding `CO/C=C(/C(=O)OC)c1ccccc1COc1cccc(C(F)(F)F)n1`, the AC50 in [9] is 871 nM (active); in assay [10], 1460 nM (active); in [11], 1160 nM (active); in assay [12], 86900 nM (active); in assay [13], 50000 nM (active); in [14], 2810 nM (active). For the same compound, in assay [15], the AC50 was 1280 nM (active).

With `Sc1ccccc1`, the outcome in assay [1], in assay [2], in assay [3], in assay [4], in assay [5] and in assay [6] was inactive. For the same compound, the outcome in assay [7] and in assay [8] was inactive.

As to `O=S(=O)(O)C(F)(F)C(F)(F)C(F)(F)C(F)(F)F`, the result in assay [9], in [10], in assay [11], in [1], in assay [2] and in assay [3] was inactive. The outcome in [4], in assay [5], in assay [6], in assay [7], in assay [13] and in assay [14] was inactive. In addition, the result in assay [15] and in assay [8] was inactive.

In the case of `C=CC(N)=O`, the outcome in assay [9], in assay [16], in assay [17], in [18], in [10] and in [11] was inactive. Also, the outcome in assay [19] and in assay [15] was inactive.
